In all, about 10,000 compounds went through this assay and about 20 (0.2%) were called active. This is one part of a sample in which actives are shown more often than they occur.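 How the source made its calls: active means a compound raising TNF-alpha-driven VCAM-1 surface staining, with its hit status upheld on visual or statistical review; inactive means the rest, including hits rejected on review.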
Test: boosters of cytokine-driven VCAM-1 levels – cell-based, plate reader, pooled HUVEC, TNFa stimulus (AID 455);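 on augmentation: 0% = TNFa plus DMSO wells and 100% = a visually confirmed top hit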
Conditions: HUVEC TNFa-induced VCAM-1 immunofluorescence; active compounds read high,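 tested at 5 µM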

Question: For `COc1ccccc1/C=C1/C(=N/O)C2CCN1CC2`, which augmentation is on record?
Answer: Its augmentation is 81.5% (active).

Question: Which augmentation does the source give for `Cc1cccc(N2CCc3c2nc2ccccc2c3N)c1` here?
Answer: The augmentation was “inactive”.

Question: Which augmentation does the source give for `O=C(Cn1ncc2c3ccccc3n(Cc3ccc(F)cc3)c2c1=O)N1CCC2(CC1)OCCO2` here?
Answer: The augmentation was “inactive”.

Question: For `O=C(CCCOc1ccc(Cl)cc1Cl)N1CCC2(CC1)OCCO2`, which augmentation is on record?
Answer: The augmentation was “inactive”.

Question: For `COc1ccc(C2SCC(=O)Nc3c2c(=O)[nH]n3C2CCCCCC2)cc1OC` (stereo not given), which augmentation is on record?
Answer: Its augmentation is “inactive”.

— PubChem BioAssay AID455 (Sanford-Burnham Center for Chemical Genomics, 2006)
